Calls of active or inactive are those of the source. Unless noted, no rule for the calls is given here.

A short description of assay [1]: compounds binding Alexa647 anti-His antibody – biochemical, small-molecule microarray, 635 nm fluorescence, artefact control for SMM control protein annotation, primary screen (AID 1128).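 Also: score merges feature fluorescence with signal-to-noise for each printed compound spot.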 The note with it: higher = more signal.
Assay [2] deals with Human papillomavirus type 1a E7 protein (residues 1-88). The assay is described as follows: HPV1a E7 small-molecule binders, primary screen, biochemical, small-molecule microarray, residues 1-88, 635 nm (AID 1129). The note with it: small-molecule microarray binding, fluorescence 635 nm; higher = more signal.
The target in assay [3] is Focal adhesion kinase 1 (Homo sapiens) (UniProt Q05397). Kind of assay: PTK2 protein binding on printed compound slides – biochemical, small-molecule microarray, 635/667 nm fluorescence, BSA, DTT, primary screen (AID 1130).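 Also: composite of spot emission at 667 nm and signal to noise over triplicate slides.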 The settings on record: 635 nm fluorescence, higher = more signal.
The subject of assay [4] is Fibrinogen (Alexa647-labelled). Kind of assay: Alexa647-fibrinogen binding to printed small molecules – biochemical, small-molecule microarray, 635/667 nm fluorescence, artefact control for SMM control-protein annotation, profiling panel (AID 1131).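 Also: z-score merges 667 nm fluorescence with per-spot signal-to-noise over triplicate slides.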 The note with it: fibrinogen-A647 binding fluorescence, higher = more signal.
Assay [5] concerns the target Follistatin (Homo sapiens) (UniProt P19883). The assay is described as follows: FST protein binding to printed compounds – biochemical, small-molecule microarray, 635/667 nm fluorescence, primary screen (AID 1132). The settings on record: 635 nm fluorescence, higher = more signal.
The target of assay [6] is Fibroblast growth factor 2 (Homo sapiens) (UniProt P09038). The assay is described as follows: basic fibroblast growth factor binding to printed compounds – biochemical, small-molecule microarray, 635/667 nm fluorescence, primary screen (AID 1133). The settings on record: FGF2, fluorescence 635/667, higher = more signal.
A short description of assay [7]: JC-1 mitochondrial potential readout, lung cancer cells – cell-based, A549, JC-1 fluorescence, basal, 24 h, 100 nL, profiling panel (AID 1138).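 Also: A549 lung adenocarcinoma cells under basal conditions with no added stimulus; test concentration not given here.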 The settings on record: higher = more signal.
Assay [8] has as its system Lefty1. Kind of assay: Lefty1 protein binding to printed compounds – biochemical, small-molecule microarray, 635/667 nm fluorescence, primary screen (AID 1139). The settings on record: fluorescence 635/667, higher = more signal.
Assay [9] has as its system wheat germ agglutinin (Triticum aestivum), Alexa647-labelled. The assay is described as follows: Alexa647-WGA lectin binding to printed small molecules – biochemical, small-molecule microarray, 635/667 nm fluorescence, artefact control for SMM control-protein annotation, profiling panel (AID 1140).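 Also: score merges 667 nm feature emission with signal to noise over triplicate slides.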 The note with it: WGA-A647 binding, 635 nm fluorescence, higher = more signal.

Assay [10] concerns the target Luciferin 4-monooxygenase (Photinus pyralis) (UniProt P08659). Kind of assay: inhibition of purified Photinus pyralis luciferase – biochemical, luminescence, purified enzyme, 2006 set, primary screen (AID 1141).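 Also: cell-free assay with purified firefly luciferase at 100 ng per well in PBS; test concentration not given here.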 The note with it: purified firefly luciferase, SteadyGlo luminescence, 30 min; higher = more signal, called active from +8 up or from −8 down.
Assay [11] deals with Wnt5a (protein binding on small-molecule microarray). Kind of assay: small molecules binding Wnt5a protein – biophysical, small-molecule microarray, 635/667 nm fluorescence, primary screen (AID 1142).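 Also: fluorescence read at 667 nm with signal to noise per printed feature.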 The note with it: 635 nm fluorescence, higher = more signal.
Assay [12] is described as follows: ATP-based viability of Huh7 replicon cells – cell-based, CellTiter-Glo luminescence, basal, 48 h, cytotoxicity control for HCV replication inhibitor project, primary screen (AID 1143).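 Also: Huh7 hepatoma cells carrying a hepatitis C replication reporter with no stimulus; test concentration not given here.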 The note with it: higher = more signal, called active from +8 up or from −8 down.
Assay [13] can be described thus: Pseudomonas biofilm growth suppression – PAO1 strain, BacTiter-Glo luminescence, LB-PBS, primary screen (AID 1144). The settings on record: P. aeruginosa PAO1 biofilm, 12 h, higher = more signal.
The nature of assay [14]: basal CRE-LacZ reporter activity in PC12 – cell-based, unstimulated, primary screen (AID 1145). The settings on record: no forskolin, luminescence, 4.5 h, higher = more signal, called active from +8 up or from −8 down.
A short description of assay [15]: forskolin-driven CRE-LacZ activity in PC12 – cell-based, CRE-LacZ reporter, forskolin-stimulated, primary screen (AID 1146).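 Also: PC12 cells with 6xCRE LacZ reporter stimulated by forskolin 10 µM; beta-galactosidase reporter signal reflecting CREB driven transcription.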 The note with it: luminescence, 4.5 h, higher = more signal, called active from +8 up or from −8 down.
Assay [16] has as its target Streptavidin (Streptomyces avidinii) (UniProt P22629). Kind of assay: compounds binding control protein streptavidin – biophysical, small-molecule microarray, 635/667 nm fluorescence, artefact control for SMM compound annotation, primary screen (AID 1147).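 Also: signal reflects streptavidin binding to arrayed compounds as a control protein.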 The note with it: higher = more signal.
Assay [17] in a line: probe aInhba binding on compound microarray – biochemical, small-molecule microarray, 635/667 nm fluorescence, primary screen (AID 1148).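 Also: score merges 667nm spot fluorescence with signal-to-noise for antibody binding to printed compounds.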 The settings on record: higher = more signal.
Assay [18] deals with Torsin-1A (Homo sapiens) (UniProt O14656). Kind of assay: TOR1A wild-type binding on microarray – cell lysate, small-molecule microarray, lysate, 635/667 nm, primary screen (AID 1149). The settings on record: COS7 hTOR1A-WT lysate, 635 nm fluorescence, higher = more signal.
The target is the same in assay [19]. The assay is described as follows: torsin A mutant lysate binding on microarrays – cell lysate, small-molecule microarray, COS7 lysate, 635/667 nm fluorescence, primary screen (AID 1150).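 Also: score pools 667 nm emission and signal to noise measuring lysate protein binding.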 The note with it: COS7 hTOR1A mutant lysate, 635 nm fluorescence, higher = more signal.
The test system of assay [20] is Sonic hedgehog protein (Shh). Kind of assay: Sonic hedgehog microarray binding compounds – biochemical, small-molecule microarray, 635/667 nm fluorescence, primary screen (AID 1151).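 Also: Shh protein binding to compounds spotted on small-molecule microarray slides; score combines spot fluorescence intensity with signal-to-noise across triplicate slides.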 The settings on record: 635 nm fluorescence, higher = more signal.

Focal adhesion kinase 1 (Homo sapiens), sequence (Q05397 whole entry, looked up): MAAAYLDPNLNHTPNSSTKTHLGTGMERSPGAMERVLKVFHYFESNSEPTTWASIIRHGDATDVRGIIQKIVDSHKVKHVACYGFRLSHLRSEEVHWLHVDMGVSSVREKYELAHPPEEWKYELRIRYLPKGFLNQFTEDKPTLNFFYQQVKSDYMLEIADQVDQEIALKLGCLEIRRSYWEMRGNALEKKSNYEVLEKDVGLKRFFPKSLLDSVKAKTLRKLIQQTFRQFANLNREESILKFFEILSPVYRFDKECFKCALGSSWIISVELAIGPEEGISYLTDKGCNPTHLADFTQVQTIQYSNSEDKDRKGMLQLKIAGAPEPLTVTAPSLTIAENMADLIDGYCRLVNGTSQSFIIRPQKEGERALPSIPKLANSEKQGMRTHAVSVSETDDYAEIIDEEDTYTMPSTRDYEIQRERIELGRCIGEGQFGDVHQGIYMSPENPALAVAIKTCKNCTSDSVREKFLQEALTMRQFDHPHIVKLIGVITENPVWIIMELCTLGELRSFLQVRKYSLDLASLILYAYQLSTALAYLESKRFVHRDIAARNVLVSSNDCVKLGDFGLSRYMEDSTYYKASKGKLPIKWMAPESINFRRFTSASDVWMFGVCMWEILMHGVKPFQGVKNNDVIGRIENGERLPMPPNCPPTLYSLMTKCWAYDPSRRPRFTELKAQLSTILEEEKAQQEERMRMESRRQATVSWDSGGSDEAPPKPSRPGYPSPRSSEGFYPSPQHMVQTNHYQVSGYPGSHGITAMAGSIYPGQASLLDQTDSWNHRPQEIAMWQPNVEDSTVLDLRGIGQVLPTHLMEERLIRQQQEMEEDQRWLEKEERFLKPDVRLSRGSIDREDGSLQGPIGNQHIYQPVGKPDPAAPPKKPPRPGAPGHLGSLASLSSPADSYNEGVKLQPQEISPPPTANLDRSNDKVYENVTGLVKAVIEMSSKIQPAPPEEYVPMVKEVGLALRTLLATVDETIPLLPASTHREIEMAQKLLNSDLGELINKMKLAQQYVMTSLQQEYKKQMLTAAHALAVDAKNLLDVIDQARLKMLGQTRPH
Fibroblast growth factor 2 (Homo sapiens), sequence (P09038 whole entry, looked up): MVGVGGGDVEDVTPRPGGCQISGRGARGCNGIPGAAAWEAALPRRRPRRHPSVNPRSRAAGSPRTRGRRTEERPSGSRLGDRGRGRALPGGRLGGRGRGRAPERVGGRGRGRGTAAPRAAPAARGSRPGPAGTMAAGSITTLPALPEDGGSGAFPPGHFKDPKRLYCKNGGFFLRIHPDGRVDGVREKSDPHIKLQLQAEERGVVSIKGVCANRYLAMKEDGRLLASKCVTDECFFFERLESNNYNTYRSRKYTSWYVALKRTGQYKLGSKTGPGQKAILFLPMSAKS
Torsin-1A (Homo sapiens), sequence (O14656 whole entry, looked up): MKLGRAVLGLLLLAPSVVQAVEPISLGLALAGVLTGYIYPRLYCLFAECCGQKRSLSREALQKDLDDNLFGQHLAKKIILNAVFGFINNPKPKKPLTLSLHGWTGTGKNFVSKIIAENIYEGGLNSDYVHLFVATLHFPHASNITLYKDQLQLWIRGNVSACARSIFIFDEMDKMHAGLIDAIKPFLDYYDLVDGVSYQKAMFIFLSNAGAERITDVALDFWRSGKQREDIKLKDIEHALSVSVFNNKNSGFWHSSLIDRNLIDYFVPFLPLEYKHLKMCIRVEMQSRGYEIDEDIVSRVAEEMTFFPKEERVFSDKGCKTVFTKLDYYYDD
Follistatin (Homo sapiens), sequence (P19883 whole entry, looked up): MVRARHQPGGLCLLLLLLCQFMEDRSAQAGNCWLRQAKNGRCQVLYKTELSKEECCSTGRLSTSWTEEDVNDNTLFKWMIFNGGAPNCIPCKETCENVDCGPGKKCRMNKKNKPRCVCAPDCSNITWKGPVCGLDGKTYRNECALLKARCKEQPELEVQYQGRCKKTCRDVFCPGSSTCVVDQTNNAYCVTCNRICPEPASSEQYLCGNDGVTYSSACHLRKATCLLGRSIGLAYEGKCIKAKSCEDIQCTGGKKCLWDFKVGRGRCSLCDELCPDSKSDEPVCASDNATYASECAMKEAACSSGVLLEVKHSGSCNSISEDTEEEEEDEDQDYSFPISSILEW
Streptavidin (Streptomyces avidinii), sequence (P22629 whole entry, looked up): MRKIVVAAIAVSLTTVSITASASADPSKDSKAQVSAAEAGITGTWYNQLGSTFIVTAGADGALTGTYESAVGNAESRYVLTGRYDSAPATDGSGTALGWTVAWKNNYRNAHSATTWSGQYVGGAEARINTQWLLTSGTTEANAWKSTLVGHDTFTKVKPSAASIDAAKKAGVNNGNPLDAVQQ
Luciferin 4-monooxygenase (Photinus pyralis), sequence (P08659 whole entry, looked up): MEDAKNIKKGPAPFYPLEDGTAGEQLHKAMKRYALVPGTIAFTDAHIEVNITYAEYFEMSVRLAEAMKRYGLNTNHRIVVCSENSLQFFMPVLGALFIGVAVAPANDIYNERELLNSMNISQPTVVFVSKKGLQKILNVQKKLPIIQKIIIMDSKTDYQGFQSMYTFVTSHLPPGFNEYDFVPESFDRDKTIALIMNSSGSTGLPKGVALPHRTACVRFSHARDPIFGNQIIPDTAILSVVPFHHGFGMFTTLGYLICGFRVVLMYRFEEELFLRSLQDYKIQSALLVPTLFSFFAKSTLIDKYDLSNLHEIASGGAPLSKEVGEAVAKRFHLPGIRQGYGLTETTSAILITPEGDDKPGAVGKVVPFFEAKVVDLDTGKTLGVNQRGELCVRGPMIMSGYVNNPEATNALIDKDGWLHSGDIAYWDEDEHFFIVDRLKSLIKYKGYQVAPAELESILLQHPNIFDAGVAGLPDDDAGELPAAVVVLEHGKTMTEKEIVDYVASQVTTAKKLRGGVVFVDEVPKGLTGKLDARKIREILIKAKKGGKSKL

Consider `[N-]=[N+]=Nc1ccccc1[C@@H]1OC(c2ccc(OCCCO)cc2)=N[C@]1(Cc1ccccc1)C(=O)N1CCOCC1`, for which the composite z-score in assay [1] was found to be 2.31; in assay [2], 1.19; in assay [3] it was 0.142; in assay [4], 0.862; in assay [5], 1.26; in [6] it was 0.749. For the same molecule, the composite z-score in assay [8] came to 0.0367; in assay [9], 0.923; in [11], 0.546; in assay [16], 1.35; in [17], 0.0658; in assay [18], 0.311. Further, the figures for the composite z-score in assay [19] and in [20] were 0.58 and -0.3, respectively. Further, the z-score in assay [7] is 1.53; in assay [10], -5.98 (inactive); in [12], -3.97 (inactive); in assay [13] it was 0.617 (inactive); in assay [14], 1.56 (inactive); in [15], -1.42 (inactive).

In the case of `C=C(CC1([C@@H](NP(=O)(c2ccccc2)c2ccccc2)[C@H]2C[C@@H]2CCCC)CC1)c1ccccc1`, the composite z-score in assay [1] came out at 0.767; in assay [2], 1.19; in [3], 0.0976; in [4], 0.746; in assay [5], 0.132; in assay [6], 0.0962. Further, the composite z-score in assay [8] was -0.415; in assay [9], 0.729; in assay [11], 0.542; in assay [16], 1.39; in assay [17] it was 0.374; in [18] it was 0.443. The composite z-score in assay [19] was 0.738; in assay [20], -0.509. Besides, the z-score was -0.0757 in assay [7]; 2.82 (inactive) in assay [10]; -3.74 (inactive) in [12]; 0.955 (inactive) in [13]; 0.4 (inactive) in [14]; 0.151 (inactive) in assay [15].

Consider `COc1ccc(CCNC(=O)[C@@H]2c3ccccc3C(=O)N(Cc3ccccc3Cl)[C@H]2c2ccc(CO)cc2)cc1`, for which the composite z-score in [1] is 0.218; in [2] it was 1.14; in assay [3] it was 0.224; in assay [4], 0.435; in assay [5], 0.495; in [6], 0.187. Also, the composite z-score was -0.0833 in [8]; 0.261 in assay [9]; 0.177 in [11]; -0.001 in assay [16]; -0.0645 in assay [17]; 0.25 in assay [18]. The composite z-score in [19] was 0.0327; in assay [20], -0.214. Further, the z-score in [7] is 2.4; in assay [10], -0.745 (inactive); in assay [12], -0.124 (inactive); in assay [13] it was 0.603 (inactive); in assay [14] it was 0.701 (inactive); in assay [15], -0.977 (inactive).

Regarding `COc1ccc([Si](C)(C)[C@@H]2[C@@H](CCO)O[C@]3(C(=O)N(Cc4ccc(N(C=O)c5ccccc5)cc4)c4ccccc43)[C@H]2C)cc1`, the composite z-score in assay [1] turned out to be 0.297; in assay [2] it was 0.34; in assay [3], 0.0744; in assay [4] it was 0.845; in [5] it was 0.735; in assay [6], 0.526. For the same molecule, the composite z-score in assay [8] was 0.0434; in [9] it was 1.06; in [11], 0.0862; in assay [16] it was 0.426; in [17] it was 0.106; in assay [18], 0.164. The figures for the composite z-score in assay [19] and in [20] were 0.469 and 0.868, respectively. The z-score in assay [7] is -0.0272; in [10] it was 0.0379 (inactive); in assay [12], -6.2 (inactive); in assay [13], 0.00917 (inactive); in [14], 4.55 (inactive); in assay [15], 1.03 (inactive).

As for `COc1ccc([Si](C)(C)[C@H]2[C@H](CCO)O[C@@]3(C(=O)N(Cc4ccc(N(C=O)c5ccccc5)cc4)c4ccccc43)[C@@H]2C)cc1`, the composite z-score was 0.841 in assay [1]; 0.179 in [2]; 0.114 in [3]; -0.568 in assay [4]; 0.191 in [5]; -0.408 in assay [6]. Besides, the composite z-score in assay [8] is 0.151; in assay [9] it was 0.655; in [11], -0.308; in [16] it was 0.114; in assay [17], -0.157; in assay [18], -0.498. The values for the composite z-score in assay [19] and in [20] were -0.074 and 0.399, respectively. The z-score in assay [7] was 0.357; in [10], 0.221 (inactive); in assay [12] it was -5.81 (inactive); in assay [13], -0.305 (inactive); in [14] it was 1.92 (inactive); in assay [15], -1.24 (inactive).

For the origin of these results see PubChem BioAssay.
